Measurements from PubChem BioAssay AID504332 (National Center for Advancing Translational Sciences (NCATS), 2011).
Hit rate of the full screen: of about 350,000 compounds, about 31,000 (8.9%) were called active. Inconclusive results (about 15%) are left out. The call rests on the fitted dose curve; in most records, active means well fitted inhibition curve with a large enough effect; inconclusive means small, poorly fitted or top-dose-only effect; inactive means no such curve, though single readings can be large or run the other way. Only a selection was taken, and actives are over-represented in it overall.

target: Histone-lysine N-methyltransferase EHMT2 (Homo sapiens) (UniProt Q96KQ7); test: qHTS Assay for Inhibitors of Histone Lysine Methyltransferase G9a; details: G9a H3K9 monomethylation, AlphaScreen, 2 h; series mostly up to 59 µM; activity, negative = inhibition: at the top concentration; further: nearly all actives have a fitted effect of over 75% in size
Sequence (Q96KQ7 913-1193 limits assumed): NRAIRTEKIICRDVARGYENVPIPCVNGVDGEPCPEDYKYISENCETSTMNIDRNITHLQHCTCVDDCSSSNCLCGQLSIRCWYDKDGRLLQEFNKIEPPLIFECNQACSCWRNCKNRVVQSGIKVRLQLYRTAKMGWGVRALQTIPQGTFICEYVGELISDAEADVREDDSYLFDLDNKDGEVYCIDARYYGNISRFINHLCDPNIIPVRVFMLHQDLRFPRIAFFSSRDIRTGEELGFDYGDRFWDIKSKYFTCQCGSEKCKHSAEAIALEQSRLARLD
Procedure, shortened: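 Methyltransferase reactions run at room temperature for 2 h (20 nM enzyme, 500 nM biotin-H3K9 peptide, 20 uM SAM) after a 15 min compound preincubation; product detected by AlphaScreen beads and anti-H3K9me1 antibody.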
On the % scale 0 is the no-effect control and ±100 the full control effect; potency means the concentration at half of the fitted maximal effect.

activity, negative = inhibition, inactive:
O=C(Cn1cc(C(F)(F)F)ccc1=O)N/N=C/c1ccc(Cl)cc1Cl 1.22%
CCN(CC)CCCNC(=O)c1cc(-c2cccc(Cl)c2)on1 -3.23% [at 102 µM]
Cc1ccc(C)c(OCC(=O)NNC(=O)C2CCC2)c1 -2.65% [at 12.7 µM]
Cn1c(CCC(=O)Nc2ccccc2F)nnc1SCC(=O)Nc1ccccc1Cl 1.22% [at 102 µM]
CCOCCCNCc1cc(Br)ccc1OCC 1.6% [at 12.7 µM]
CCCOc1ccc(C2=CSC3=NCCN23)cc1Cl -12.4% [at 102 µM]
Cc1ccc(C)c(N2CCN(C(=O)Cn3ncc4c(=O)oc5ccc(C)cc5c43)CC2)c1 -1.95%
CC(=O)NCC(=O)NC1CCCc2c1cnn2-c1ccccc1F (stereo not given) 11.3% [at 0.501 µM]
CCC1=NN2C(=N)/C(=C/c3cc(C)n(-c4ccccc4)c3C)C(=O)N=C2S1 -24.1% [at 102 µM]
Cc1cc(C)cc(NC(=S)NCc2ccc(F)cc2)c1 -8.23%
CC1CCCCC1NC(=O)CSc1nnc(N)s1 (stereo not given) 9.08%
Cc1cccc(-c2nc(SCc3ccc(Br)cc3)n3[nH]c(=O)cc3n2)c1 46.9%
CSCCC(NS(=O)(=O)c1ccccc1F)C(=O)N1CC=C(c2ccccc2)CC1 (stereo not given) -15.4% [at 102 µM]
Cc1cc(C)cc(OCC(=O)OCC(=O)NC2CCCC2)c1 -28.2% [at 2.33 µM]
CCOc1ccc(S(=O)(=O)NCCC(=O)NCC2CCCO2)cc1 (stereo not given) 28.8% [at 12.7 µM]
Cc1ccc(C)c(NC(=O)C2CCCN(S(=O)(=O)c3cn(C)cn3)C2)c1 (stereo not given) 15.1%
COc1ccc(CC(=O)OC(C)C(=O)Nc2ccc(S(N)(=O)=O)cc2)cc1 (stereo not given) -8.93% [at 2.33 µM]
COC(=O)C1CCN(C(=O)c2cc(=O)[nH]c3ccccc23)CC1 0.366% [at 102 µM]
COC(=O)c1ccccc1OCC(=O)N1CCN(c2ccc(Cl)cc2)CC1 3.66% [at 12.7 µM]
COc1cccc(-n2c(SCC(=O)c3c[nH]c4ccccc34)nc3ccccc3c2=O)c1 11.3%
O=C(NC1CC(=O)N(c2ccccc2)C1)c1ccco1 (stereo not given) -2.6%
CCOC(=O)N1CCN(C(=O)CSc2nc(=O)n3cccc(C)c3n2)CC1 12.4% [at 102 µM]
CC(C)(C)CC(C)(C)NCC(O)COCCOc1ccc(Br)cc1 (stereo not given) 1.72%
Cc1cc(=O)[nH]c(SCC(=O)N2c3ccccc3CC2C)n1 (stereo not given) -1.7% [at 12.7 µM]
CCNC(=O)c1cccc(NC(=O)C2CC(=O)N(CCc3ccccc3)C2)c1 (stereo not given) 8.14% [at 0.501 µM]
Cc1ccc(Cn2c(=O)n(CCCC(=O)NCc3ccccc3Cl)c(=O)c3ccccc32)cc1 35%
COc1ccc(CCNC(=O)c2ccc(-n3c(C)cc4c3CCCC4)cc2)cc1OC -40.5%
CCOc1ccccc1/C=N/NC(=O)CNC(=O)COc1ccccc1 1.78% [at 102 µM]
CCN1CCN(C(=O)N(Cc2ccc(Cl)cc2)S(=O)(=O)c2ccc(C)cc2)CC1 19.8% [at 2.33 µM]
O=C(c1ccc(Oc2ccc(Cl)cc2)c([N+](=O)[O-])c1)N1CCCC1 -2.93% [at 102 µM]
CC(=O)N1c2ccccc2N(Cc2ccc([N+](=O)[O-])cc2)C(=O)C1(C)C 6.61%
COc1ccc2c(c1)[C@H]1[C@H](CO2)[C@H](c2ccccc2)[C@]2(C)C(=O)Nc3cc(F)c(F)cc3C(=O)N12 5.78% [at 2.33 µM]
Cc1ccc(C(=O)CN2C(=O)NC3(CCOc4ccccc43)C2=O)s1 (stereo not given) -5.02% [at 2.33 µM]
CC(=O)OC(COc1ccc(F)cc1)Cn1cnc2ccccc21 (stereo not given) 5.88% [at 102 µM]
COc1cc(C(=O)NCC(c2ccco2)N2CCCC2)ccc1OCc1ccccc1 (stereo not given) 2.91%
O=S(=O)(Nc1cc(Cl)ccc1N1CCOCC1)c1ccccc1Cl 13.1% [at 2.33 µM]
CC(=O)c1nn(-c2ccc(OC(F)(F)F)cc2)nc1Nc1ccccc1 9.69%
Nc1nc(Nc2ccccc2)nc(NCCO)c1[N+](=O)[O-] -30.2% [at 102 µM]
Cc1ccc(Cl)cc1N1CCN(C(=O)C2CCC(CNS(=O)(=O)c3cccs3)CC2)CC1 (stereo not given) -36.1%
COc1ccc(Cn2c(C(=O)O)c(CNCCc3cccs3)c3ccc(OC)cc32)cc1 6.08%
Nc1nc(SCCOc2ccccc2)n[nH]1 1.72% [at 12.7 µM]
Cc1cccc(OCCNC(=O)CSc2ccc(C(F)(F)F)cc2[N+](=O)[O-])c1 5.94%
CCNS(=O)(=O)c1ccc(NC(=O)CSc2nc(-c3ccco3)cc(C(F)(F)F)n2)cc1 0.35%
CCC(=O)Nc1nc(C)c(C(=O)Nc2cccc(Cl)c2)s1 21.5%
CN(CC(=O)NC1CCN(Cc2ccccc2)CC1)S(=O)(=O)c1ccc(Cl)s1 -1.26% [at 2.33 µM]
Nc1ccn(CC(=O)N2CCN(c3ccccn3)CC2)c(=O)n1 -0.804% [at 0.501 µM]
O=C(O)c1cccc(N2C(=O)Nc3ccccc3N2O)c1 -16.3%
CN(C)CCCNC(=S)NCc1ccc(Cl)cc1 -7.32%
CCc1cccc(C)c1NC(=O)COC(=O)CNC(=O)c1cccs1 -30.4% [at 102 µM]
COC(=O)[C@H](Cc1ccccc1)NC(=O)[C@@H]1C[C@H]1[C@@H](NC(=O)OCc1ccccc1)c1ccccc1 4.81% [at 102 µM]
Cc1ccc(Nc2ccc(C(N)=O)cc2[N+](=O)[O-])cc1 25%

Potency, active:
COc1ccc(OCC(=O)Nc2nnc(-c3ccco3)s2)cc1 50.1 µM
C=CCO/N=C/C1=C(O)C(C(=O)OC)C(C)(C)CC1=O (stereo not given) 15.8 µM
Nc1ncc(CN2CCCC(C(=O)Nc3ccc(-c4ccco4)cc3)C2)cn1 (stereo not given) 50.1 µM
CCCn1c(O)c(CN2CCCC(C)C2)c(C)c(C#N)c1=O (stereo not given) 14.1 µM
O=C(Nc1ccc2c(c1)OCO2)C1CC(c2c(F)cccc2Cl)=NO1 (stereo not given) 44.7 µM
CCN(CC)c1cc(NC2CCCCC2)c2c3c(onc13)-c1ccccc1C2=O 7.08 µM
COC(=O)c1ccc(Sc2ccc(F)cc2)c(N)c1 28.2 µM
Cc1cc(C(F)F)nn1CC(=O)NC1CCCCCC1 79.4 µM
CCOc1ccc(Cn2c(SCCCCC#N)nc3c2c(=O)n(C)c(=O)n3C)cc1OCC 35.5 µM
CCN1C(=O)/C(=C2/Sc3ccccc3N2CCCS(=O)(=O)O)SC1=S 39.8 µM
Cc1[nH]n(C(N)=S)c(=O)c1N=Nc1ccc(Cl)cc1Cl 44.7 µM
CCc1nnc(NS(=O)(=O)c2ccc(NC(=S)NC(=O)/C=C/c3cccs3)cc2)s1 44.7 µM
S=c1[nH]nc(-c2ccco2)n1/N=C/c1ccccc1 1.58 µM
Fc1cccc(Cl)c1CSc1ccc(-c2ccco2)nn1 31.6 µM
